# Measured values reported in PubChem BioAssay (NCATS).
# Results filed as inconclusive are left out. A number with no mark means an inactive call. Calls follow the shape of the dose curve; as a rule, active = well fitted curve in the direction sought with a large enough effect; inconclusive = small, poorly fitted or top-dose-only effect, or another doubt; inactive = no such curve, though single readings can be large or run the other way. *1 amine or outer side, *2 acyl side, *3 side chain or, on linkers, in order; H or OH if unused. Where a SMILES comes first, the peptide text is derived from it. Bridges are numbered along the chain shown (N, C = ends). [ ]: non-standard residue; d: D form. The star is where a group is joined. X5 = NC1=N[C@@H]([C@H](N[*:1])C(=O)[*:2])C[C@H](O)N1; ΔAla(Z-3-ureido) = NC(=O)N/C=C(\N)C(=O)O; β3hOrn = NCCC[C@H](N)CC(=O)*; Dap = NC[C@H](N)C(=O)O
# Test: qHTS Assay for Identifying Gametocytocidal Compounds (AID 743244);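 also: actives lower the fluorescent signal which means gametocytes are killed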
# Settings: P. falciparum 3D7 stage III-V gametocytes, alamarBlue, 72 h; max response: stronger effect = lower value
# How it was run: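 3D7 gametocytes, stages III–V, 20,000/well; cpd 72 h, 37 °C/5% CO2; + alamarBlue 24 h; fluor. Ex 525/Em 598.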
# % is scaled to controls: 0 for no effect and ±100 for the full control effect.
row,SMILES,max response [%]
1,C#C[C@]1(O)CC[C@H]2[C@@H]3CCC4=C(CCC(=O)C4)[C@H]3CC[C@@]21C,12.4
2,CC(C)Cc1ccc([C@@H](C)C(=O)NS(C)(=O)=O)cc1,17.9
3,NC(=O)C1c2ccccc2CCc2ccccc21,-4.56
4,CN(Cc1ccccc1)Cc1ccccc1,1.68
5,Cc1ncc(C[n+]2csc(CCOP(=O)(O)O)c2C)c(N)n1,-3.97
6,NCCC[C@H](N)CC(=O)N[C@H]1CNC(=O)[C@H]([C@H]2C[C@H](O)NC(N)=N2)NC(=O)/C(=C/NC(N)=O)NC(=O)[C@H](CO)NC(=O)[C@H](CO)NC1=O (β3hOrn-[Dap]SS[ΔAla(Z-3-ureido)][X5]; lactam 1-C),13.7
